Shown are actives, neighbours in structure and some others; about 8% of the full set was active somewhere.
KB-V1 cytotox – kills drug-selected multidrug resistant KB-V1 cells. hit rate 3.4% among 400,000. Potency, µM (highest dose often 46.1 µM), most hits filed as cytotoxic. KB-V1 MDR cells viability, CellTiter-Glo, 72 h; also: nearly all actives have a fitted effect of over 60% in size
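Readout: CellTiter-Glo luminescence, 10 min after addition. Cells: KB-V1 MDR subline, 72 h at 37 degrees C with compound. Analysis: corrected, normalized data fitted to concentration-effect curves.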
MCF10A rerep – inducers of DNA re-replication in MCF 10A breast cells | MCF 10A DNA re-replication, Hoechst nuclear intensity, 48 h | Potency, µM (top dose mostly 46.1 µM), hits mostly activators | hit rate 2.9% among 350,000 | AID 624296; also: nearly all actives have a fitted effect of over 50% in size
SW480 rereplic – inducers of DNA re-replication in SW480 colon cancer cells. SW480 DNA re-replication, Hoechst DNA content imaging, 48 h. Potency, µM (doses to about 46.1 µM), actives largely listed as activators. hit rate 1.8% among 340,000. AID 624297; also: nearly all actives have a fitted effect of over 55% in size
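SW480 cells exposed to compounds for 48 hr at 37 C, 5% CO2, then Hoechst-stained 40 min. Nuclear DNA content imaged by fluorescence scanning (405 nm excitation, 500-530 nm emission); re-replication scored as increased high-intensity nuclei.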
KB-3-1 cytotox – kills parental KB-3-1 adenocarcinoma cells; KB-3-1 viability, CellTiter-Glo ATP luminescence, 72 h; Potency, µM (highest dose often 46.1 µM), hits mostly cytotoxic; hit rate 1.4% among 400,000; AID 1347075; also: nearly all actives have a fitted effect of over 60% in size
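Parental KB-3-1 viability, qHTS format: 72 h compound exposure, 37 °C; CellTiter-Glo; media-only wells and DMSO plates as controls; concentration-effect fits on corrected data.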
HT1080-NT tox – kills 2HG-producing HT-1080-NT fibrosarcoma cells | AID 686970 | HT-1080-NT fibrosarcoma viability, CellTiter-Glo ATP luminescence, 48 h | hit rate 1.6% among 360,000 | Potency, µM (top dose mostly 46.1 µM), hits mostly cytotoxic;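 also: NT is the 2HG producing partner of a matched IDH1 knockdown line; nearly all actives have a fitted effect of over 55% in size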
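750 cells/well, RPMI + 5% FBS; 2 h settle, compound pin-transfer, 48 h at 37 degrees C. CellTiter-Glo 10 min RT, luminescence. Normalized to DMSO and media-only wells.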
HT1080 IDH1KD tx – HT-1080 IDH1 knockdown cell toxicity (counter line); hit rate 2% among 360,000; AID 686971; HT-1080 IDH1 knockdown viability, ATP luminescence, 48 h; Potency, µM (doses to about 46.1 µM), most hits filed as cytotoxic
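Viability of IDH1-knockdown HT-1080 fibrosarcoma cells was assessed by CellTiter-Glo after 48 h at 37 °C with titrated compound; concentration-effect curves were classified by fit quality and response size.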
Large screens that a line does not name were inactive. Calls follow the shape of the dose curve; as a rule, active = well fitted curve in the direction sought with a large enough effect; inconclusive = small, poorly fitted or top-dose-only effect, or another doubt; inactive = no such curve, though single readings can be large; an effect the other way counts as inactive or inconclusive.

c1ccc(-c2nnc(CN3CCN(c4ccccn4)CC3)o2)cc1	none (no result: MCF10A rerep, SW480 rereplic, HT1080-NT tox, HT1080 IDH1KD tx)
COc1ccc(-c2cc(C(=O)NNC(=O)c3csc(N4CCOCC4)n3)c3ccccc3n2)cc1OC	MCF10A rerep inconclusive
Cc1nc(-c2cccc(Br)c2)ccc1C(=O)O	none
Cc1ccccc1-n1c(C)nnc1SCC(=O)NCC1CCCO1 (stereo not drawn)	HT1080-NT tox inconclusive, HT1080 IDH1KD tx 22.4µM
Cc1ccc(C(=O)c2ccc([N+](=O)[O-])cc2)cc1C	none
CCc1ccc(S(=O)(=O)c2cn(C)c3cc(N4CCC(C)CC4)c(F)cc3c2=O)cc1	none (no result: MCF10A rerep, SW480 rereplic, HT1080-NT tox, HT1080 IDH1KD tx)
CCn1cc(C(=O)NCCCOC)c(=O)c2cc(S(=O)(=O)N3CCc4ccccc4C3)ccc21	none (no result: MCF10A rerep, SW480 rereplic, HT1080-NT tox, HT1080 IDH1KD tx)
C=CCSc1nsc(NC(=O)Nc2ccc(F)cc2)n1	KB-V1 cytotox 21µM, MCF10A rerep inconclusive, KB-3-1 cytotox inconclusive, HT1080-NT tox 16µM, HT1080 IDH1KD tx 2.9µM
Cc1cccc(NC(=O)C(=O)NCC(c2cccnc2)N2CCOCC2)c1 (stereo not drawn)	none (no result: MCF10A rerep, SW480 rereplic, HT1080-NT tox, HT1080 IDH1KD tx)
COc1cccc(-c2nc(CSCC(=O)N3CCc4ccccc43)c(C)o2)c1	KB-V1 cytotox 10.3µM, KB-3-1 cytotox inconclusive
CCOc1ccccc1C(=O)Nc1ccccc1C(N)=O	KB-V1 cytotox 13µM
COc1ccc(C2=CC(c3cc(OC)c(OC)c(OC)c3)NC(=S)N2)cc1 (stereo not drawn)	MCF10A rerep inconclusive, SW480 rereplic 18.4µM, KB-3-1 cytotox inconclusive, HT1080-NT tox inconclusive, HT1080 IDH1KD tx inconclusive
Cc1ccc(Nc2c(-c3ccccn3)nc3ccc(Br)cn23)cc1	KB-V1 cytotox inconclusive (no result: MCF10A rerep, SW480 rereplic, HT1080-NT tox, HT1080 IDH1KD tx)
O=C(Nc1ccc2c(c1)nc1n2CCSC1)c1ccccc1	KB-V1 cytotox 13µM, KB-3-1 cytotox inconclusive
CCCCN1CC(c2nc3ccccc3n2CCCCOc2ccc(C)c(C)c2)CC1=O (stereo not drawn)	none (no result: MCF10A rerep, SW480 rereplic, HT1080-NT tox, HT1080 IDH1KD tx)
CN(Cc1ccccc1)C(=S)Nc1ccc(OC(F)F)cc1	KB-V1 cytotox 15µM
CC(C)Nc1nc2nonc2nc1Nc1ccccc1	KB-V1 cytotox inconclusive, MCF10A rerep inconclusive, KB-3-1 cytotox 18µM, HT1080 IDH1KD tx inconclusive
N#Cc1sc2nc(-c3cccs3)cc(-c3ccccc3)c2c1N	none
Cc1ccccc1-c1nc(CN2CCC(C(=O)NCc3ccc(F)cc3)CC2)c(C)o1	none (no result: MCF10A rerep, SW480 rereplic, HT1080-NT tox, HT1080 IDH1KD tx)
CC(=O)Nc1cccc(-c2csc(C(O)c3cccc(Cl)c3)n2)c1 (stereo not drawn)	none (no result: MCF10A rerep, SW480 rereplic)
Nc1nonc1-n1nnc(C(=O)N/N=C/c2ccc(OCc3ccc(F)cc3)cc2)c1COc1ccccc1	MCF10A rerep inconclusive, SW480 rereplic 14.6µM, HT1080-NT tox 18.4µM, HT1080 IDH1KD tx inconclusive
CNC(=O)NC(=O)CSc1ccc(S(=O)(=O)N2CCOCC2)cn1	none
CN(C)c1cccc(-c2ncnc(N3CCC(C(N)=O)CC3)n2)c1	none (no result: MCF10A rerep, SW480 rereplic, HT1080-NT tox, HT1080 IDH1KD tx)
COc1ccc(-c2noc(-c3ccc(NCc4ccco4)c([N+](=O)[O-])c3)n2)cc1OC	none (no result: MCF10A rerep, SW480 rereplic, HT1080-NT tox, HT1080 IDH1KD tx)
O=C(CSc1ccc(Br)cc1)NC1CCS(=O)(=O)C1 (stereo not drawn)	none
CNC(=O)CSc1nc2cc(S(=O)(=O)Nc3ccccc3OC)ccc2o1	MCF10A rerep inconclusive
O=C(NCCCN1CCN(c2cccc(Cl)c2)CC1)c1ccc2nc(Cc3ccccc3)oc2c1	KB-V1 cytotox inconclusive, KB-3-1 cytotox 14.6µM (no result: MCF10A rerep, SW480 rereplic, HT1080-NT tox, HT1080 IDH1KD tx)
COc1cc(C(C[N+](=O)[O-])c2c(N)n(C)c(=O)n(C)c2=O)ccc1O (stereo not drawn)	KB-V1 cytotox inconclusive, MCF10A rerep 18µM, SW480 rereplic inconclusive, KB-3-1 cytotox inconclusive, HT1080-NT tox inconclusive, HT1080 IDH1KD tx 21µM
CCOc1cc(C(=O)NCc2ccc(C)cc2)ccc1OCC(=O)N1CCOCC1	none
COc1cccc(NC(=O)CN(C)CC(=O)c2c(C)[nH]c3ccccc23)c1	none
COc1ccc(NC(=O)c2cc3ccccc3cc2O)cc1	MCF10A rerep 4.61µM, SW480 rereplic inconclusive, HT1080-NT tox inconclusive, HT1080 IDH1KD tx inconclusive
O=C(COC(=O)c1ccc(-c2nnc(-c3ccccc3)o2)cc1)c1ccccc1	KB-V1 cytotox inconclusive, MCF10A rerep inconclusive, SW480 rereplic 16µM
COc1ccc(C)cc1Nc1cc(C)nc2nc(C)nn12	KB-V1 cytotox inconclusive, SW480 rereplic inconclusive, KB-3-1 cytotox 8.2µM
Clc1ccc(OCc2nc(-c3ccccn3)n[nH]2)cc1	KB-V1 cytotox 4.6µM, MCF10A rerep inconclusive, SW480 rereplic inconclusive, KB-3-1 cytotox inconclusive, HT1080-NT tox inconclusive, HT1080 IDH1KD tx 10µM
Cc1ccc(-n2[nH]c(C)c(/C=N/n3c(C)nc4ccccc4c3=O)c2=O)cc1	KB-V1 cytotox inconclusive, MCF10A rerep 4.6µM, SW480 rereplic inconclusive, HT1080-NT tox 18µM, HT1080 IDH1KD tx 11µM
CCC1Sc2ccccc2N(CC(=O)NCc2ccccc2OC)C1=O (stereo not drawn)	KB-V1 cytotox 21µM
O=C(Nc1ccccc1)N1CCN(C(=O)c2nsc3ccccc23)CC1	none (no result: MCF10A rerep, SW480 rereplic, HT1080-NT tox, HT1080 IDH1KD tx)
Cc1cc(C)cc(NC(=O)c2cc3c(=O)n4ccccc4nc3s2)c1	MCF10A rerep inconclusive, SW480 rereplic 9.2µM
O=C(CNC(=O)c1ccccc1Cl)OCc1cc(=O)n2ccsc2n1	none (no result: MCF10A rerep, SW480 rereplic, HT1080-NT tox, HT1080 IDH1KD tx)
O=[N+]([O-])c1cc(C(F)(F)F)ccc1N1CCN(S(=O)(=O)c2ccc3ccccc3c2)CC1	KB-V1 cytotox 5.17µM, KB-3-1 cytotox 18.4µM
CCOc1ccc(OCc2cccc(C(=O)O)c2)cc1	HT1080-NT tox 7.9µM, HT1080 IDH1KD tx 7.9µM
Cc1ccc(S(=O)(=O)N2CCCCC2CCNC(=O)C(=O)Nc2ccccc2F)cc1 (stereo not drawn)	KB-V1 cytotox 5.8µM, KB-3-1 cytotox 7.3µM
Cc1ccc(S(=O)(=O)Nc2cc3c4c(c2)CCC(=O)N4CCC3)cc1	MCF10A rerep 9.2µM
CCCCc1ccc(NC(=O)COC(=O)c2ccccc2OCC(=O)Nc2ccc(Br)cc2)cc1	KB-3-1 cytotox inconclusive (no result: MCF10A rerep, SW480 rereplic, HT1080-NT tox, HT1080 IDH1KD tx)

Screens (PubChem BioAssay)
